Only some compounds are listed: those with a hit (about 3% of all), similar ones and a draw of the others.
Tau fluor counter – Counterscreen qHTS for Inhibitors of Tau Fibril Formation, Fluorescence Polarization; tau K18 P301L Alexa594 fluorescence, heparin fibrillization; Potency, µM (doses to about 57.7 µM), without a hit: top-dose activity change, negative = decrease; hit rate 0.93% among 280,000; AID 1463, 2008; also: potency is read from the fitted curve at half-maximal effect; nearly all actives have a fitted effect of over 55% in size
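Human tau K18 P301L (15 uM unlabeled, 0.24 uM Alexa 594-labeled) in 100 mM sodium acetate pH 7 with 20 uM heparin, 6 hr at 37 C. ThT 30 uM added, 1 hr ambient; Alexa 594 FP and total fluorescence read at 555/632 nm.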
Coupling enz – qHTS Assay for Inhibitors of Fructose-1,6-bisphosphate Aldolase from Giardia Lamblia: Coupling assay counterscreen. coupling enzyme system counterscreen, AmpLite Red fluorescence. activity change, negative = inhibition, % at 58.2 µM, hits read low. hit rate 0.67% among 290,000. AID 2472, 2010; in the data active = activity change below about -30%
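Compounds tested against the coupling enzymes alone at 57.5 uM final; readout was AmpLite Red fluorescence (525/598 nm) after 20 min at RT.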
KDM4E inh – qHTS Assay for Inhibitors of Human Jumonji Domain Containing 2E (JMJD2E); Lysine-specific demethylase 4E (Homo sapiens), B2RXH2; JMJD2E catalytic domain, FDH-coupled NADH fluorescence (FDH is formaldehyde dehydrogenase); Potency, µM (series often up to 57.1 µM), for inactives: at the top dose activity change, negative = inhibition, hits mostly inhibitors; hit rate 1.6% among 230,000; AID 2147, 2009; active = well fitted inhibition curve with a large enough effect, not every such curve was filed as active; inconclusive = small, poorly fitted or top-dose-only effect, or another doubt; inactive = no such curve, though single readings can be large or run the other way;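 also: potency is read from the fitted curve at half-maximal effect; 0% = wells with enzyme and -100% = buffer wells without enzyme; nearly all actives have a fitted effect of over 50% in size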
Target sequence (B2RXH2 1-337 limits assumed): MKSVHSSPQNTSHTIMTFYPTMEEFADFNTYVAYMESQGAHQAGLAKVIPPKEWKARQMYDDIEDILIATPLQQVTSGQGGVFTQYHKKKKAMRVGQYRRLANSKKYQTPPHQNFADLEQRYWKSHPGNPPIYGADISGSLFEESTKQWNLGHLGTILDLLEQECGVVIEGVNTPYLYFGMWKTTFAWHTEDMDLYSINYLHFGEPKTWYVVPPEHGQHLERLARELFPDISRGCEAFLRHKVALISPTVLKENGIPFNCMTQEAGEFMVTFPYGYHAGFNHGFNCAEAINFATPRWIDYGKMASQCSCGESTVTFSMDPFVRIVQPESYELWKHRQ
Tau ThT inhib – qHTS for Inhibitors of Tau Fibril Formation, Thioflavin T Binding. Microtubule-associated protein tau (Homo sapiens), P10636. recombinant tau K18 P301L (four-repeat tau fragment), heparin-induced fibrillization, ThT fluorescence. hit rate 2.1% among 270,000. Potency, µM (doses to about 57.4 µM), for inactives: top-dose activity, negative = inhibition, most hits filed as inhibitors. AID 1460, 2008; also: potency is read from the fitted curve at half-maximal effect; nearly all actives have a fitted effect of over 55% in size
Target sequence (P10636 561-689 P618L limits assumed): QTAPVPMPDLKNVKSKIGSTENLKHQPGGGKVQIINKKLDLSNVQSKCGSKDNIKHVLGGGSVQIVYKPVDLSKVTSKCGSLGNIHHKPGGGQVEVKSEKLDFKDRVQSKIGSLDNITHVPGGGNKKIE
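Tau K18 P301L fragment (15 uM unlabeled plus 0.24 uM Alexa 594-labeled) in 100 mM sodium acetate pH 7 with compound, fibrillization induced by 20 uM heparin for 6 hr at 37 C. Thioflavin T (30 uM) added, fluorescence read after 1 hr (ex 450, em 510 nm).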
Tau fibril FP – qHTS for Inhibitors of Tau Fibril Formation, Fluorescence Polarization; Microtubule-associated protein tau (Homo sapiens), P10636; K18 P301L tau heparin fibrillization, Alexa594 FP, 6 h; Potency, µM (series often up to 57.7 µM), inactives show at the top dose activity, negative = inhibition, hits mostly inhibitors; hit rate 0.39% among 280,000; also: potency is read from the fitted curve at half-maximal effect; nearly all actives have a fitted effect of over 55% in size
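Human tau K18 […] P301L fragment, 15 uM unlabeled plus 0.24 uM Alexa 594-labeled tau (final), with compound and 20 uM heparin in 100 mM sodium acetate pH 7; 6 hr at 37 C, then Alexa 594 FP read.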
The depositor's hits bear a star; ? = inconclusive; nt = no result given; [ ] = remark or other dose. Unless noted, calls follow the shape of the dose curve; as a rule, active = well fitted curve in the direction sought with a large enough effect; inconclusive = small, poorly fitted or top-dose-only effect, or another doubt; inactive = no such curve, though single readings can be large; an effect the other way counts as inactive or inconclusive. Unless noted, % is scaled to controls: 0 for no effect and ±100 for the full control effect.

SMILES	Tau fluor counter	Coupling enz	KDM4E inh	Tau ThT inhib	Tau fibril FP
CCOc1ccccc1C(=O)Nc1ccc2nc3c(c(Nc4ccc(OC)c(OC)c4)c2c1)CCCC3	?	nt	nt	10µM*	4.5%
C/C(=N\OCc1nc2ccccc2c(=O)n1/N=C/c1cc(C)cc([N+](=O)[O-])c1O)c1ccccc1	?	-2.8	14.1µM*	3.98µM*	-1.6%
COC(=O)C1=C(C(=O)OC)SC2(S1)C(C(=O)OC)=C(C(=O)OC)SC1=C2c2cc(C)ccc2NC1(C)C	?	2.4	-9.2%	12.6µM*	?
COc1ccc(/C=C/C(=O)Nc2ccc(Cl)c(Cl)c2)cc1OC	10µM*[quencher]	nt	nt	?	14.1µM*
CCCc1nn2c(N)c(/C=C3\C=Nc4ccccc43)c(=O)nc2s1	?	-4.8	-1.6%	8.91µM*	-10.0%
COc1ccc(NS(=O)(=O)c2ccc3[nH]c4c(c3c2)CCCC4)cc1OC	15.8µM*[quencher]	nt	nt	?	6.5%
N#C/C(=C\c1coc2ccccc2c1=O)C(N)=S	-10.3%	8.9	?	-14.3%	-7.4%
O=S(=O)(c1ccc(Cl)c(NC(=S)Nc2cccc(O)c2)c1)N1CCOCC1	-25.4%	-1.8	-5.3%	?	5.4%
COc1ccc(Cc2nc3ccccc3n2C)cc1	-5.2%	3.1	0.2%	-5.4%	-0.4%
Cc1cccc(-n2ncc(C(=O)N3CCN(Cc4ccccc4)CC3)c2C2CCN(C(=O)OC(C)(C)C)CC2)c1	-5.2%	nt	nt	-12.8%	-1.9%
CN(C)c1ccc(-c2nc(Nc3ccncc3)c3ccccc3n2)cc1	7.08µM*[quencher]	0.1	?	7.08µM*	?
N#Cc1cc([N+](=O)[O-])ccc1Oc1cccc(/C=N/NC(=O)c2cccc(Cl)c2)c1	?	-35.5*	10.9%	-6.7%	-5.7%
COc1ccc(C2CC(=O)N3C(=C2C#N)SCC3(O)c2ccccc2)cc1 (stereo unspecified)	-20.6%	-12.2	135.8%	-9.7%	6.7%
COC(=O)CCC(=O)OC1(C)C(=O)C2=COC(c3ccc(OC)cc3)=CC2=C(Br)C1=O (stereo unspecified)	-9.7%	0.7	3.5%	12.6µM*	?
COc1ccc2c(C#N)c3ccccn3c2c1	-29.5%	-36.9*	?	-9.5%	?
Cc1ccc(Cl)cc1N(C)C(=O)c1noc2c1CCCCC2	-10.7%	nt	nt	-6.2%	-7.3%
COc1ccc2c(c1)Cc1sc(NC(=O)c3cccc(F)c3)nc1-2	?	nt	nt	3.16µM*	-8.9%
CCOc1ccc(CCNC(=O)c2cn(-c3ccc(OC)cc3)c(=O)c3ccccc23)cc1OCC	5.5%	nt	nt	-2.1%	-0.7%
COc1ccc(NC(=S)Nc2ccc3nc(C)c(C)nc3c2)cc1	-16.9%	-20.9	1.5%	?	3.9%
COc1cccc(C(=O)NCCSc2c(C)[nH]c3ccccc23)c1OC	?	0.3	-4.5%	nt	15.3%
O=S1(=O)NCC23CCC(CC21)O3 (stereo unspecified)	nt	4.2	nt	nt	nt
O=c1oc2ccccc2c2oc3cc(O)c(O)cc3c12	?	3.9	28.2µM*	?	?
NC(=O)NC(=O)COC(=O)c1ccc(Cl)c(S(=O)(=O)N(Cc2ccccc2)c2ccc(Cl)cc2)c1	?	-2.6	-10.5%	-7.4%	11.2µM*
CCCCn1c(=O)nc2n(-c3ccc(Br)cc3)c3ccccc3cc-2c1=O	-6.3%	nt	nt	-11.3%	-1.0%
O=C(N/N=C/c1ccc(O)c(O)c1)c1cccc(S(=O)(=O)N2CCCCC2)c1	-19.1%	0.8	15.8µM*	-14.9%	3.9%
SMILES	Tau fluor counter	Coupling enz	KDM4E inh	Tau ThT inhib	Tau fibril FP
Fc1ccc2[nH]c(-c3cccs3)cc2c1	11.2µM*[quencher]	nt	nt	?	?
COc1ccc(-c2c(C)nn3c(-c4ccccc4)cc(-c4ccccc4)nc23)cc1OC	?	nt	nt	-20.0%	16.0%
COc1ccc(CCNC(=O)c2ccc(-n3c(C)cc4c3CCC(C)C4)cc2)cc1OC (stereo unspecified)	-7.4%	nt	nt	?	-9.4%
CCOc1ccc(CCNC(=O)CCSCc2ccc(Cl)cc2)cc1OCC	-17.1%	nt	nt	-6.4%	-2.2%
Cc1ccc(NC(=O)c2nc(S(=O)(=O)Cc3ccc(F)cc3)ncc2Cl)cc1C	1.3%	nt	nt	?	-5.5%
COc1ccc2c(c1)Cc1sc(NC(=O)c3ccccc3C)nc1-2	?	nt	nt	?	-10.6%
C=Cc1c(C)/c2[n-]/c1=C\c1[n-]c(c(CC)c1C)/C=c1\[n-]c3c(c1C)C(=O)C(C(=O)[O-])C=3c1[n-]c(c(C)c1CCC(=O)[O-])\C=2.[Cu].[Na+].[Na+] (stereo unspecified)	11.2µM*[quencher]	-9.8	7.94µM*	14.1µM*	20µM*
COc1ccc(CNc2nc(-c3ccc(N(C)C)cc3)nc3ccccc23)c(OC)c1	nt	-36.7*	nt	nt	nt
CN(C)c1ccc(C(CNS(=O)(=O)c2ccc(Br)cc2)N2CCOCC2)cc1 (stereo unspecified)	?	nt	nt	?	-9.5%
Cc1cccn2c(=O)c3cc(C(=O)NCCc4ccc(S(N)(=O)=O)cc4)n(C)c3nc12	-6.3%	nt	nt	-5.6%	?
O=[N+]([O-])c1cc(CN2CCOCC2)c2cccnc2c1O	-3.3%	1.4	3.9%	5.5%	-8.4%
COC(=O)C1=C(C(=O)OC)[C@@H]2N(C)c3ccccc3[C@@]23C[C@@H](C(=O)OC)N(S(=O)(=O)c2ccc(OC)cc2)C3=N1	-2.8%[11.6 µM]	-1.5	-4.8%[11.4 µM]	6.0%[11.5 µM]	5.2%[11.6 µM]
Cc1cc(C)nc(/N=c2/ssnc2Cl)c1	-21.1%	3.1	-0.3%	3.98µM*	8.91µM*
CCOc1ccccc1OCCCC(=O)Nc1ccc(OC)nc1	-6.2%	-31.8*	-2.6%	1.6%	-0.3%
Cc1ccc(CN2C(=O)C(=O)c3cc(Br)cc(C)c32)cc1	?	nt	nt	28.2µM*	?
CN(C)CCCNc1cc(C(C)(C)C)nc2c(-c3ccccc3)cnn12	22.4µM*[quencher]	-7.1	?	?	?
COc1ccc(/C=N/NC(=O)c2nn(-c3ccc(Cl)cc3)c(=O)c3c(N)scc23)cc1	?	-26.0	?	10µM*	?
COC(=O)/C(=C1/Oc2cc(C)oc(=O)c2S1)C(F)(F)F	-21.5%	0.1	-3.0%	8.91µM*	?
COc1ccc(-n2ccc(-c3nn(-c4cccc(C(F)(F)F)c4)ccc3=O)n2)cc1	-8.3%	-6.7	-3.8%	-11.3%	7.1%
Cc1cc(=O)n2[nH]c(C)c(-c3ccccc3)c2n1	-4.5%	0.5	-11.6%	-8.1%	-0.4%
CCCN(CCC)CC(O)CN(c1ccccc1)S(=O)(=O)c1ccc(C)cc1 (stereo unspecified)	-8.8%	3.2	9.2%	-8.5%	5.1%

High-throughput results from PubChem BioAssay.
